High-throughput results from PubChem.
Shiga toxin inh – Shiga toxin inhibition. Vero cells, Shiga toxin protein synthesis inhibition reporter. inhibition, % at 38.7 µM. actives 9.2% (n = 290,000). AID 2315; in the data active means inhibition mostly above about 28%, no sharp cut-off; inactive means mostly below about 43%
CHX counter – affects cycloheximide protein synthesis inhibition readout, counter-screen; cell reporter, cycloheximide protein synthesis inhibition counterscreen; actives 12% (n = 300,000); max response, %; in the data active means max response mostly above about 13%, no sharp cut-off; inactive means mostly below about 14%; further: read at 38.3 µM for the half of the compounds with a filed dose
FMDV inh – foot and mouth disease virus antiviral activity. Potency, µM (titrated, usually from 57.9 µM), hits mostly inhibitors. AID 1159524. FMDV antiviral cell-based qHTS. actives 1.2% (n = 410,000); calls by dose curve; tested in HEK293T cells; further: read-out not given here; nearly all actives have a fitted effect of over 45% in size
Sm TGR block – blocks Schistosoma mansoni thioredoxin glutathione reductase. Q962Y6. actives 3% (n = 360,000). AID 485364. purified TGR, DTNB reduction, TNB absorbance 405 nm. Potency, µM (series often up to 114 µM), most hits filed as inhibitors; active means well fitted inhibition curve with a large enough effect; inconclusive means small, poorly fitted or top-dose-only effect; inactive means no such curve, though single readings can be large or run the other way; further: nearly all actives have a fitted effect of over 60% in size
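Kinetic colorimetric format: TGR-catalysed, NADPH-driven DTNB reduction monitored via TNB absorbance. Enzyme dispensed at 20 nM; compound exposure 15 min at room temperature before reaction start.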
A number is an active result; . = inactive; ? = inconclusive; / = not tested or not shown. An excerpt weighted towards active compounds, which were near 12% of everything screened.

SMILES | Shiga toxin inh | CHX counter | FMDV inh | Sm TGR block
CCOC(=O)c1ccc(NC(=O)c2csnn2)cc1 | / | / | . | .
CCC(Sc1nc2c(sc3ccccc32)c(=O)n1CCCC(=O)NC1CCCC1)C(=O)Nc1cccc(OC)c1 (configuration not stated) | / | / | . | .
COc1cc2c(cc1C1C(C#N)=C(N)OC3=C1C(=O)CC(C)(C)C3)OCO2 (configuration not stated) | / | . | . | 89µM
O=C(Nc1ccc(Cl)cc1)c1ccc2snnc2c1 | 38.4 | 36.8 | . | .
CN(Cc1cccnc1)Cc1c(C(=O)N2CCc3ccccc3C2)nc2ccc(Cl)cn12 | . | . | . | 32µM
COc1cccc(/C=C2\CCCCC2=O)c1 | . | 16 | . | .
COc1cccc(COc2ccc3ccc(=O)oc3c2)c1 | 65 | 35 | . | .
Cc1cccc(N2CCN(C(=O)C3CCN(S(=O)(=O)c4c(C)noc4/C=C/c4ccccc4F)CC3)CC2C)c1 (configuration not stated) | / | / | . | .
O=C(CS(=O)(=O)c1ccccc1)Nc1ncc([N+](=O)[O-])s1 | . | . | . | ?
NCC(=O)c1ccccc1 | / | / | . | /
O=C(C1CCN(c2ccc(N3CCOCC3)nn2)CC1)N1CCN(c2ccc(F)cc2)CC1 | 71 | . | ? | .
COc1ccccc1CC(=O)O/N=C(\N)c1cccc([N+](=O)[O-])c1 | . | . | . | .
Cc1cccc(C(=O)Nc2nnc(C3=COCCO3)o2)c1 | . | . | . | .
CC(=O)Nc1ccc(-c2csc(NC(=O)C3=COCCO3)n2)cc1 | / | / | . | .
Brc1cccc(-c2nnn3c2nc(N2CCCCC2)c2ccccc23)c1 | / | / | . | .
O=S(=O)(CCN1CCN(c2ccccn2)CC1)c1ccc(Cl)cc1Cl | . | . | . | .
N#CC1=C(N)Oc2ccc3ccc(O)cc3c2C1c1cccnc1 (configuration not stated) | . | . | / | .
CC(C)OCCCn1c(=O)c2ccccc2n2c(-c3ccccc3)nnc12 | / | / | . | .
COc1ccc(C(=O)N/N=C/c2ccc(N(C)c3ccccc3)cc2)cc1 | / | / | 31.6µM | /
CCCCNC(=O)Nc1cc(C)on1 | . | . | . | .
CCOC(=O)c1c(CC(C)C)csc1NC(=O)c1ccccc1C(=O)O | . | . | . | .
N#C/C(=C/c1ccc([N+](=O)[O-])cc1)C(N)=O | . | . | . | .
Cc1cccc(N2CCN(C(=O)C3CCN(S(=O)(=O)c4cccc5nsnc45)CC3)CC2C)c1 (configuration not stated) | . | . | 25µM | .
CCOc1ccc(NC(=O)CC2C(=O)N(c3ccccc3)C(=O)N2C2CCCC2)cc1 (configuration not stated) | / | / | . | 50µM
CN=c1nc(-c2ccccc2)n(-c2ccccc2)s1 | / | / | . | 1.12µM
SMILES | Shiga toxin inh | CHX counter | FMDV inh | Sm TGR block
O=[N+]([O-])c1cccc(-c2cc(-c3cc(Br)ccc3O)[nH]n2)c1 | 86 | 24 | 28µM | .
O=C(Cn1ncc(Cl)c(Cl)c1=O)NC1CCS(=O)(=O)C1 (configuration not stated) | . | . | . | 6.3µM
c1cncc(CSc2ccc(-c3cccnc3)nn2)c1 | 67 | . | . | .
COc1ccccc1CNC(=O)CCCn1c(=O)c2ccccc2n(Cc2ccc(F)cc2)c1=O | / | / | . | .
CC(C)(C)C(=O)Nc1cc(-c2cccc(Br)c2)nn1-c1ccccc1 | / | / | ? | .
CCC1Cc2cc(O)ccc2C2=C1c1ccc(O)cc1CC2CC (configuration not stated) | . | . | ? | /
O=C(Nc1ccccc1Cl)c1sc2cccc(Cl)c2c1Cl | / | / | . | .
Cc1cccc(NC(=O)C(=O)NCc2ccccn2)c1 | 168.0 | 59.3 | / | .
COc1ccc(-c2cc(C(=O)NC3CCCCC3)no2)cc1OC | . | . | . | .
O=C1/C(=C/c2cccc3ccccc23)CCCc2ccccc21 | 51.0 | 29.1 | . | .
CCC[C@@H]1CC2=CC(=O)CC[C@]2(C)[C@H]2CC[C@@]3(C)[C@@H](CC[C@@]34CCC(=O)O4)[C@H]12 | . | . | / | /
Cc1ccc(NCCC(=O)c2ccc(Cl)cc2)cc1C | . | . | . | ?
C=CC(=O)NCC1OCCc2ccccc21 (configuration not stated) | . | . | . | .
COc1ccc(/C(C)=N/NC(=O)CNC(=O)C2COc3ccccc3O2)c(OC)c1 (configuration not stated) | . | . | . | .
CCn1nnnc1NCc1cccn1C | . | . | . | 50.1µM
NCCCCCc1nnc(SCc2ccc(F)cc2)o1 | / | / | . | .
Cc1ccc(C(=O)NCCn2ccc3ccccc32)cc1[N+](=O)[O-] | 80 | 35 | . | .
c1ccc(-c2cnc(CSc3ncnc4sccc34)o2)cc1 | . | . | . | 10µM
CC(=O)N1CC=C2C(C#N)=C(N)C(C#N)(C#N)C(CCc3ccccc3)C2C1 (configuration not stated) | . | . | ? | 40µM
O=C(NC1CCCCC1)c1cc(-c2ccccc2O)on1 | 109 | 27 | . | .
CC(=O)Nc1ccc(NC(=O)C(Cc2ccccc2)NS(=O)(=O)c2ccc3c(c2)oc(=O)n3C)cc1 (configuration not stated) | / | / | . | .
Oc1ccc(N=Nc2n[nH]c(-c3ccccc3)n2)cc1 | 88.7 | 32.5 | . | .
O=C(Cn1ncc2c(=O)oc3ccccc3c21)NCc1ccc(Cl)cc1 | / | / | . | .
CC(C)C[C@H](NC(=O)[C@H](CO)NC(=O)[C@H](C)NC(=O)[C@H](CCCN=C(N)N)NC(=O)[C@H](CCCN=C(N)N)NC(=O)[C@@H](N)CC(C)C)C(=O)NCC(=O)O | . | . | / | /
Cc1cccc(NC(=O)C(Cc2ccccc2)n2cccc2)c1C (configuration not stated) | / | / | . | .
SMILES | Shiga toxin inh | CHX counter | FMDV inh | Sm TGR block
N#CC(=C1CCCC1)c1nc(-c2cc3ccccc3oc2=O)cs1 | 50.7 | 32.3 | / | .
CCCS(=O)(=O)N1CCC(C(=O)NCc2ccccc2Cl)CC1 | . | 17 | . | .
Cc1ccc(CNC(=O)Nc2ccc(F)cc2)n1C | . | . | . | 14µM
COc1ccc(-n2nc3c(c2NC(=O)CCl)CSC3)cc1 | . | . | 32µM | 8.9µM
Cc1nc2ncnn2c(C)c1CCC(=O)N1CCN(c2cccc(Cl)c2)CC1 | / | / | . | .
C=CCn1c(C)cc(C(=O)COC(=O)/C=C/c2ccc(OC)cc2)c1C | . | . | . | .
CCc1ccc(NC(=O)Nc2nnc(N(C)C3CCCCC3)s2)cc1 | / | / | . | .
O=C1c2ccccc2C(=O)C1c1ccnc2ccccc12 | 92.7 | 37.5 | . | .
CCCn1c(=O)c2sccc2n2c(CCCC(=O)N3CCN(c4ccccc4)CC3)nnc12 | / | / | . | .
COc1nc(Nc2ccc([N+](=O)[O-])cc2)nc(NC2CCCCC2)n1 | 78 | 43 | . | .
N/C(=N\OC(=O)C1CCCCC1)c1cccnc1 | . | . | . | .
Cc1nc2cc3ccccc3cc2n1C | 48 | 19 | . | .
COc1ccc(NC(=O)/C(Cl)=C(/Cl)S(=O)Cc2ccccc2)cn1 (configuration not stated) | . | 48 | 6.3µM | 0.32µM
Oc1ccc(CCNc2ncnc3ccc(Cl)cc23)cc1 | . | . | 10µM | .
Cc1ccc2c(C)c(C(=O)N3CCCCC3CO)oc2c1C (configuration not stated) | 67.1 | 20.8 | . | .
